Targets with a hit are over-represented here; the source holds about 7,900 in all. About 0.6% of all pairs of compound and target were hits. A number with no mark means an inactive call.
Columns and labels:
Test in all cases: log2 fold change, soluble protein after heating vs DMSO (PISA); higher = thermal stabilisation; K562 cells, 10 uM, 30 min; active = over 0.2 and 3.5 SD of the protein, either way, in both replicates (recomputed)
[1] = compound: CC1=C(C=C(C=C1)NC(=O)C2=CC(=CC=C2)C(C)(C)C#N)NC3=CC4=C(C=C3)N=CN(C4=O)C
Procedure, shortened: (§1)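 Quantification of soluble protein used TMTpro 16plex LC-MS/MS, with channel sums equalised. Samples were the supernatant after 21,000xg for 90 min of pooled aliquots from K562 cells (2×10^6 cells/mL) treated with 10 μM compound for 30 min, heated for 3 min over 48°C-58°C, and extracted in PBS with 0.5% NP-40 at 4°C. Values, from duplicates, describe thermal stability against control samples on a log2 fold-change scale.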

[2] = compound: CC1=C(C=C(C=C1)NC(=O)C2=CC(=CC=C2)N(C)C)NC(=O)C3=CC=C(C=C3)O
Procedure, shortened: as §1

[3] = compound: CC1=CC=C(C=C1)SC2=C3C=C(SC3=CN=C2)C(=O)N
Procedure, shortened: as §1

[4] = compound: CC1=NC(=CC=C1)C2=C(N=C(N2)C(C)(C)C)C3=CC4=NC=CN=C4C=C3
Procedure, shortened: as §1

Nexturastat A = compound: CCCCN(Cc1ccc(C(=O)NO)cc1)C(=O)Nc1ccccc1 [Nexturastat A]
Procedure, shortened: as §1

vemurafenib = compound: CCCS(=O)(=O)Nc1ccc(F)c(C(=O)c2c[nH]c3ncc(-c4ccc(Cl)cc4)cc23)c1F [vemurafenib]
Procedure, shortened: as §1

[5] = compound: CCCS(=O)(=O)Nc1ccc(F)c(C(=O)c2c[nH]c3ncc(Cl)cc23)c1F
Procedure, shortened: as §1

[6] = compound: CCCc1cc(C)[nH]c(=O)c1CNC(=O)c1cc(-c2ccnc(N3CCN(C)CC3)c2)cc2c1cnn2C(C)C
Procedure, shortened: as §1

givinostat = compound: CCN(CC)Cc1ccc2cc(COC(=O)Nc3ccc(C(=O)NO)cc3)ccc2c1 [givinostat]
Procedure, shortened: as §1

barasertib = compound: CCN(CCCOc1ccc2c(Nc3cc(CC(=O)Nc4cccc(F)c4)[nH]n3)ncnc2c1)CCOP(=O)(O)O [barasertib]
Procedure, shortened: as §1

Chain of UniProt P08754 (P08754 whole entry, looked up): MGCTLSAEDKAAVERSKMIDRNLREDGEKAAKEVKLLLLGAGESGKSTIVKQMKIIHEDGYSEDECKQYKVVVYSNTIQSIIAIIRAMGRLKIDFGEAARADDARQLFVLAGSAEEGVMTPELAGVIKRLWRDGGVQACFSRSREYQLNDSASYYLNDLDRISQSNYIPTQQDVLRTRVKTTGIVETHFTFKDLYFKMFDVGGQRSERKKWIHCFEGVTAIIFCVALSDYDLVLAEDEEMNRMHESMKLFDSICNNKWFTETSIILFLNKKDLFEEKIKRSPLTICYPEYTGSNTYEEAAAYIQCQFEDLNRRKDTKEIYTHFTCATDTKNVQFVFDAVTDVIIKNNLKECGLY
Chain of UniProt Q9NP66 (Q9NP66 whole entry, looked up): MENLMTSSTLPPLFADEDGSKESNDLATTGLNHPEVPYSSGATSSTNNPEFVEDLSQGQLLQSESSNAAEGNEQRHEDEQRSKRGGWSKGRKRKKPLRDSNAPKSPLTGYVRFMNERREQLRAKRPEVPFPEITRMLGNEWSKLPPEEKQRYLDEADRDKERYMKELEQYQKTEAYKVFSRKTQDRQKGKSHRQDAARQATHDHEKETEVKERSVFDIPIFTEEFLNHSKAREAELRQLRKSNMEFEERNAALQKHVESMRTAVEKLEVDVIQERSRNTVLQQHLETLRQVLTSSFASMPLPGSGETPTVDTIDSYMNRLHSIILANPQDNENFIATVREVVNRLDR
Chain of UniProt O14929 (O14929 whole entry, looked up): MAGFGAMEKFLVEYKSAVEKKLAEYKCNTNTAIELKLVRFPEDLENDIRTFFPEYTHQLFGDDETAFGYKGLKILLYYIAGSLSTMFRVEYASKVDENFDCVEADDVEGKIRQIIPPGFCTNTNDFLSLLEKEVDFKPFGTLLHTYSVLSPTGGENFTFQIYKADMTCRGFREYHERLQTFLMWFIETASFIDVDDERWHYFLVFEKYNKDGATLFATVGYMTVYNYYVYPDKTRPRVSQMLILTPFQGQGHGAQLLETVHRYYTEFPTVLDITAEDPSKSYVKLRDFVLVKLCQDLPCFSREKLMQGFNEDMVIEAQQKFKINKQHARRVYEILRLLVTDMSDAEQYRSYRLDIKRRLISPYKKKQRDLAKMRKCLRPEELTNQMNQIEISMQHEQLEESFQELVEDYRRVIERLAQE
Chain of UniProt P23327 (P23327 whole entry, looked up): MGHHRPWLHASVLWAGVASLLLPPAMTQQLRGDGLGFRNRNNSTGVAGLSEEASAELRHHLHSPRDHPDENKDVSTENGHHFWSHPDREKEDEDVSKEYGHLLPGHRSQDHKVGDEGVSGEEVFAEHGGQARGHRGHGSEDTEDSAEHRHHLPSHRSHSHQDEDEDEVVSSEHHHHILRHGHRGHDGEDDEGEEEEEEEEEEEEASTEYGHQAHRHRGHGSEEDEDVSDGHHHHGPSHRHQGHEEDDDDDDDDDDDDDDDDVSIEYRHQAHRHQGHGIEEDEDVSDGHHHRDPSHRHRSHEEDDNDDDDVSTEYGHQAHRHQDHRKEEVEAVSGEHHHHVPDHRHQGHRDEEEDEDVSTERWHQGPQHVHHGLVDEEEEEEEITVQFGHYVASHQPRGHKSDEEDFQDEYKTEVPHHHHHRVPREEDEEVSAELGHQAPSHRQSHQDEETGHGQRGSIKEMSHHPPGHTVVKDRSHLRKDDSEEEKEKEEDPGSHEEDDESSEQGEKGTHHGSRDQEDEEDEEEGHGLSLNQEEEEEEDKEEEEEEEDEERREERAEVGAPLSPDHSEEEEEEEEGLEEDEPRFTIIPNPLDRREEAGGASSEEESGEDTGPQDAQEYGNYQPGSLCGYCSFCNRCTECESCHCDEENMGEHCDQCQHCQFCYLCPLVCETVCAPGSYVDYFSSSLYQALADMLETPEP
Chain of UniProt Q8N2G8 (Q8N2G8 whole entry, looked up): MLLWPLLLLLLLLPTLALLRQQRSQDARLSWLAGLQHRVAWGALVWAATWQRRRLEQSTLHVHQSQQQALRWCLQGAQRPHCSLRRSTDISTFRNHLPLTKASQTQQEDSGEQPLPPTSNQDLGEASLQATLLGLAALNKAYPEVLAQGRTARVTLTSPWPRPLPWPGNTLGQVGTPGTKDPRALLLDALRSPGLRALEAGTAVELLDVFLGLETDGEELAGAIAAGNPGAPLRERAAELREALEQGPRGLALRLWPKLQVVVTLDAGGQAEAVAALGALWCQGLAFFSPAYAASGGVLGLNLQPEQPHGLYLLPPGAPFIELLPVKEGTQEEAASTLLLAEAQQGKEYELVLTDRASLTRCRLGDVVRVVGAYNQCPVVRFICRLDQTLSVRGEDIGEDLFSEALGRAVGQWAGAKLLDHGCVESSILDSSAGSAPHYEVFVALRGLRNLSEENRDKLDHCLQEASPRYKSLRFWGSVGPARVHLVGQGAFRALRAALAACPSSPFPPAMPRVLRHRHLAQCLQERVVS
Chain of UniProt Q7Z4Q2 (Q7Z4Q2 whole entry, looked up): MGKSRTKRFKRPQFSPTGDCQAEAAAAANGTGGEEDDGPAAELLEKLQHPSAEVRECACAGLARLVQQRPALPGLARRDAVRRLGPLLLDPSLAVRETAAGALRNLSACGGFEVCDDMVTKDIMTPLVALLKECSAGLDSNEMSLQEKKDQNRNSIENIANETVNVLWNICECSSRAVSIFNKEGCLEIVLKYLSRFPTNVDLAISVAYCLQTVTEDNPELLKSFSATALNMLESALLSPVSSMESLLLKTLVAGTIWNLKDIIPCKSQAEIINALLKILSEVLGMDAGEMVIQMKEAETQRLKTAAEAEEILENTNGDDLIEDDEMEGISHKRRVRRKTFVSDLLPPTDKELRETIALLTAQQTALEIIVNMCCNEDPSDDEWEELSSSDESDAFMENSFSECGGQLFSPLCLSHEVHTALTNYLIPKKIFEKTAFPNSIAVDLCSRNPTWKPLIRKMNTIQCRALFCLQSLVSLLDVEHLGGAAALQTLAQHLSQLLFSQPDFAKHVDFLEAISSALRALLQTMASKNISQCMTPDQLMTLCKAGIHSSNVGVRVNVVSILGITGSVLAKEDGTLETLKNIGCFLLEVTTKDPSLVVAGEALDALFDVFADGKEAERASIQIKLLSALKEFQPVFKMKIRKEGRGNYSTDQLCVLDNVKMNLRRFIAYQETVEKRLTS
Chain of UniProt Q9H0R8 (Q9H0R8 whole entry, looked up): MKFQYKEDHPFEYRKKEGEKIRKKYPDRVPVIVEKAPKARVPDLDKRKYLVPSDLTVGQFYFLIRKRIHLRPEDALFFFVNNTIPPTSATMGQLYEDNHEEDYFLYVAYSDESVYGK
Chain of UniProt P02008 (P02008 whole entry, looked up): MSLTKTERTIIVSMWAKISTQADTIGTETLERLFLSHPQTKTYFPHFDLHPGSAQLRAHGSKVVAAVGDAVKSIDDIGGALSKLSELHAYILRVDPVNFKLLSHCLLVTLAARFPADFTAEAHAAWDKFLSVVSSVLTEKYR
Chain of UniProt O75146 (O75146 whole entry, looked up): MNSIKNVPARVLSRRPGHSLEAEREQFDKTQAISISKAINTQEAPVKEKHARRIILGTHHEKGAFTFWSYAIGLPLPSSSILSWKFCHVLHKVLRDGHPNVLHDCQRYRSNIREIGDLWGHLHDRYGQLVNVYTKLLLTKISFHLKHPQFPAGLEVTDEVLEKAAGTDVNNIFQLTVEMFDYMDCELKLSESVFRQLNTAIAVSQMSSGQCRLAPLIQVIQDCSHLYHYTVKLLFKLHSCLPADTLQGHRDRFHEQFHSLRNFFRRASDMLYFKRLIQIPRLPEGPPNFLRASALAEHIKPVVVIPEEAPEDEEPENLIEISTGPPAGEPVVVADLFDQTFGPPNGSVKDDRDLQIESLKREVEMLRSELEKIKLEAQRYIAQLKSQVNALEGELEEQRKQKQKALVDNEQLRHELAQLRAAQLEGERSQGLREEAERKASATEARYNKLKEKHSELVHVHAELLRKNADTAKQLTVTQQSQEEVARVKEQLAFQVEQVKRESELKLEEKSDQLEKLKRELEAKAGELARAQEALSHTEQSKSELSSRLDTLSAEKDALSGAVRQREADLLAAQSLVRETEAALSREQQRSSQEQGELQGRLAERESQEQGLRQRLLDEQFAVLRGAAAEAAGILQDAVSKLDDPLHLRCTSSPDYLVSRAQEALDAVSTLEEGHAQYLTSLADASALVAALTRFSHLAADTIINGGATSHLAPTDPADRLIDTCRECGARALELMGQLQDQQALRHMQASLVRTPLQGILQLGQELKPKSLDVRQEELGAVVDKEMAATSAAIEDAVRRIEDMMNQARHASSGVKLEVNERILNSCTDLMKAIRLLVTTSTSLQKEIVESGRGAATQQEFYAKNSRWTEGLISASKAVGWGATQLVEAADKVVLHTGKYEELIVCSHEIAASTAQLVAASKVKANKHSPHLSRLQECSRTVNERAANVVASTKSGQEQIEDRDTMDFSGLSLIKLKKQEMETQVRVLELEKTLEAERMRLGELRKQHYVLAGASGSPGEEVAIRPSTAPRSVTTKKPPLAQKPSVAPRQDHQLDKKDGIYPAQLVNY
Chain of UniProt Q9NZC3 (Q9NZC3 whole entry, looked up): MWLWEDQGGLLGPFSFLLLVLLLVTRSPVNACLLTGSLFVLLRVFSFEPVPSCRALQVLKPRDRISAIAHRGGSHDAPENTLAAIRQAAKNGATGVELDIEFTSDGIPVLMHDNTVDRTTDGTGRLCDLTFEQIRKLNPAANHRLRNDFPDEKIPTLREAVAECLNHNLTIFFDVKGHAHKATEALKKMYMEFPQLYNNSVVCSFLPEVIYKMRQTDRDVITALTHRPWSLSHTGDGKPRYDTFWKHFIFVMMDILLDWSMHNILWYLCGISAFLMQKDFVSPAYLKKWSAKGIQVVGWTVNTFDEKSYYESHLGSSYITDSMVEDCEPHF
Chain of UniProt Q01628 (Q01628 whole entry, looked up): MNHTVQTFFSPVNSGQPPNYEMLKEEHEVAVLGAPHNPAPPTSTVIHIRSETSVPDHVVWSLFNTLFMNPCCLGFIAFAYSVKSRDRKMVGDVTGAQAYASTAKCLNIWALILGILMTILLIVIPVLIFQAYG

Target | log2 fold change [1] | log2 fold change [2] | log2 fold change [3] | log2 fold change [4] | log2 fold change (Nexturastat A) | log2 fold change (vemurafenib) | log2 fold change [5] | log2 fold change [6] | log2 fold change (givinostat) | log2 fold change (barasertib)
HEATR3 (UniProt Q7Z4Q2) | 0.004 | 0.116 | 0.034 | 0.047 | 0.016 | 0.007 | 0.082 | -0.067 | 0.069 | 0.144
HRC (UniProt P23327) | -0.199 | 0.031 | 0.008 | 0.005 | 0.041 | -0.044 | -0.097 | -0.025 | -0.059 | 0.021
GABARAPL1 isoform 2 (UniProt Q9H0R8) | -0.008 | 0.003 | 0.006 | 0.002 | -0.013 | -0.016 | -0.025 | -0.007 | 0.044 | 0.021
GAK (UniProt O14976) | 0.214 | 0.038 | -0.337 | -0.14 | 0.452 | -0.06 | 0.114 | 0.17 | 0.64 | 
GSR (UniProt P00390) | -0.011 | 0.022 | 0.016 | 0.007 | -0.073 | -0.027 | 0.02 | -0.026 | -0.253 (active) | -0.03
FUCA2 (UniProt Q9BTY2) | 0.015 | 0 | 0.016 | -0.02 | -0.025 | 0.005 | -0.053 | -0.025 | -0.028 | -0.01
HMG20A (UniProt Q9NP66) | -0.051 | -0.009 | -0.153 | -0.016 | 0.033 | 0.027 | 0.016 | 0.149 | 0.03 | 0.024
FIBP (UniProt O43427) | 0.046 | -0.009 | 0.001 | 0 | -0.009 | 0.03 | 0.089 | 0 | -0.009 | -0.071
HMGCR isoform 3 (UniProt P04035) | 0.131 | -0.046 | 0.061 | -0.115 | 0.074 | -0.002 | -0.04 | -0.043 | 0.034 | 0.027
GNAI3 (UniProt P08754) | 0.125 | -0.012 | -0.07 | -0.021 | 0.072 | 0.037 | -0.025 | 0.069 | -0.263 (active) | 0
HIP1R (UniProt O75146) | -0.028 | -0.053 | 0.003 | -0.002 | -0.047 | -0.026 | 0.036 | -0.006 | 0.059 | 0.041
GHDC (UniProt Q8N2G8) | -0.028 | 0.057 | -0.03 | -0.021 | -0.113 | -0.041 | -0.044 | -0.011 | -0.025 | -0.008
IFITM3 (UniProt Q01628) | -0.058 | 0.074 | 0.148 | -0.059 | -0.425 (active) | 0.177 | 0.2 | 0.218 | -0.036 | 0.051
GNL1 (UniProt P36915) | 0.019 | -0.014 | 0.032 | 0.036 | -0.031 | -0.01 | 0.081 | 0.002 | -0.033 | 0.017
GLUD2 (UniProt P49448) | 0.104 | 0.006 | -0.062 | -0.015 | -0.045 | 0.017 | 0.006 | 0.238 | -0.107 | 0.015
FAM91A1 (UniProt Q658Y4) | 0.035 | 0.034 | -0.036 | -0.048 | 0.286 (active) | -0.055 | 0.051 | 0.07 | 0.024 | 0.06
GOPC (UniProt Q9HD26) | 0.207 | 0.018 | -0.051 | -0.066 | 0.131 | 0.094 | -0.128 | 0.244 | 0.152 | -0.116
FYB1 isoform 3 (UniProt O15117) | 0.073 | 0.063 | 0.093 | 0.051 | 0.011 | -0.009 | 0.169 | -0.03 | 0.066 | 0.052
HADHB (UniProt P55084) | 0.19 | -0.248 | -0.002 | -0.012 | -0.085 | -0.047 | -0.042 | 0.113 | 0.064 | 0
GPS2 (UniProt Q13227) | -0.13 | -0.04 | -0.17 | -0.013 | -0.316 (active) | 0.019 | -0.01 | 0.026 | -0.145 | -0.008
GBF1 (UniProt Q92538) | -0.049 | -0.071 | -0.012 | -0.028 | 0.078 | 0.028 | 0.059 | 0.014 | 0.07 | 0.028
FAT1 (UniProt Q14517) | -0.036 | -0.218 | -0.029 | 0.053 | 0.104 | -0.199 | -0.051 | -0.067 | 0.044 | 0.045
GDE1 (UniProt Q9NZC3) | 0.022 | -0.004 | 0.012 | -0.059 | 0.02 | -0.033 | -0.009 | 0.064 | -0.052 | -0.049
HIKESHI (UniProt Q53FT3) | -0.138 | -0.051 | 0.003 | -0.011 | -0.037 | 0.027 | 0.003 | -0.033 | -0.008 | 0.011
HIST2H3A (UniProt Q71DI3) | -0.1 | -0.004 | -0.119 | -0.056 | 0.921 (active) | -0.203 | 0.592 | 0.037 | 0.321 | -0.148
HBZ (UniProt P02008) | 0.01 | -0.074 | 0.025 | 0.042 | -0.013 | -0.028 | -0.006 | -0.008 | -0.052 | 0.044
HAT1 (UniProt O14929) | 0.042 | -0.037 | 0.008 | 0.095 | -0.034 | 0.087 | 0.013 | 0.007 | 0.005 | 0.025
GLA (UniProt P06280) | -0.016 | 0.027 | -0.001 | 0.011 | 0.005 | -0.009 | -0.038 | -0.039 | 0.04 | 0.005

Reference: the supplement of paper PMC10849652
